# Measured values: PubChem BioAssay AID720594 (Broad Institute, 2013)
# Measured potencies and affinities stand elsewhere. Activity calls are given as the source filed them.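 How the source made its calls: active means falling ATP light signal with a fitted half-maximal concentration at most twice the highest valid tested dose; inconclusive means flat fit with moderate signal loss, or poor fit; inactive means the rest.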
# Test: HepG2 hepatoma cell cytotoxicity, dose response, cytotoxicity control, CellTiter-Glo luminescence, dry powder, set 3 (AID 720594)
# Conditions: HepG2 viability, ATP luminescence, 72 h; series mostly up to 26 µM
row,SMILES,outcome
1,FC(F)(F)c1cc(-c2nn[nH]n2)cc(C(F)(F)F)c1,inactive
2,CC(C)CC(=O)NC(c1cccs1)c1ccc2cccnc2c1O (centres undefined),inactive
3,O=C(CSc1ccc(-c2ccccn2)nn1)NC1CCCCC1,inactive
4,O=C(Nc1nnc(-c2ccc(F)cc2)o1)c1ccc(S(=O)(=O)N2CCCCC2)cc1,inactive
5,CC1CCN(S(=O)(=O)c2ccc(C(=O)Nc3nnc(-c4ccno4)o3)cc2)CC1,inactive
6,O=C(Nc1nnc(C2=COCCO2)o1)c1ccc(S(=O)(=O)N2CCCCC2)cc1,inactive
7,CC(C)Cc1nnc(NC(=O)c2cccc(S(=O)(=O)N3CCOCC3)c2)s1,inactive
8,CC1CCN(S(=O)(=O)c2ccc(C(=O)Nc3nnc(-c4ccco4)o3)cc2)CC1,inactive
9,COC(=O)c1ccc(NC(=O)CSc2ccc(-c3ccccn3)nn2)cc1,inactive
10,O=C(Nc1nc(-c2ccncc2)cs1)c1cccc(S(=O)(=O)N2CCOCC2)c1,inactive
11,CCc1cc2c(=O)[nH]c(-c3ccccn3)nc2s1,inactive
12,O=C(Nc1nc(-c2ccccn2)cs1)c1ccco1,inactive
13,Cc1ccc(C(=O)Nc2nc(-c3ccccn3)cs2)o1,inactive
14,Cc1c(C(=O)N(C)C)sc2nc(-c3ccccn3)[nH]c(=O)c12,inactive
